# Laboratory results from PubChem BioAssay AID588855 (National Center for Advancing Translational Sciences (NCATS), 2011).
# Where “and” joins values, the source holds several entries; their conditions need not be identical. Identical values can stand only once. About 5,000 (1.2%) of roughly 410,000 compounds were called active. Not shown: some 13% with an inconclusive outcome. The call rests on the fitted dose curve; in most records, active means well fitted inhibition curve with a large enough effect; inconclusive means small, poorly fitted or top-dose-only effect; inactive means no such curve, though single readings can be large or run the other way. The list comes from a sample in which actives are over-represented; it also holds similar structures and randomly drawn compounds.
# Experiment: qHTS for Inhibitors of TGF-b; further: nearly all actives have a fitted effect of over 65% in size
# Conditions: HepG2 CAGA-GFP TGF-b/SMAD3 reporter, GFP fluorescence, 18 h, TGF-beta stimulated, 500 pg/mL final; series mostly up to 46.1 µM; activity, negative = inhibition: at the top concentration
# How it was run: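 HEPG2 CAGA-GFP reporter cells (1000/well, DMEM with 1% FBS) received compounds, then recombinant TGF-beta at 500 pg/mL final for 18 hours at 37 degrees C. Per-cell GFP summed per well was normalised to unstimulated and stimulated DMSO controls before curve fitting.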
# On the % scale 0 is the no-effect control and ±100 the full control effect; potency means the concentration at half of the fitted maximal effect.
Structure (SMILES),"activity, negative = inhibition",Potency
COc1ccc(NC(=O)N(C)C[C@H]2Oc3ccc(NC(=O)C4CC4)cc3C(=O)N([C@H](C)CO)C[C@@H]2C)cc1,-0.985% (inactive),
CCOC(=O)C1=C(N)N(c2ccc(C)cc2)C2=C(C(=O)CCC2)C1c1cccs1 (centres undefined),,11.2 µM (active)
C[C@]12c3[nH]c4ccc(Cl)cc4c3CCN1C(=O)[C@@H](CC(=O)NCCCn1ccnc1)C[C@@H]2C(=O)N1CCOCC1,-17.1% (inactive),
O=S(=O)(c1cccc(C(F)(F)F)c1)N1CCN(c2nc(-c3cccs3)nc3ccccc23)CC1,1.02% (inactive),
Cc1ccc(Cn2cc(CCC(=O)NCc3ccc(OC(C)C)cc3)c3ccccc32)cc1,-19.7% (inactive),
COc1ccc(CCNCc2c(C(=O)O)c(C)n(Cc3cccc(C)c3)c2C)cc1OC,5.3% (inactive),
CCc1nc2c(OCc3ccc(C(=O)OC)cc3)cccn2c1N(C)C(=O)C(C)C,-7.08% (inactive),
Cc1ccc(S(=O)(=O)/N=C(\N)c2ccc(F)cc2)cc1,13.6% (inactive),
O=C1O/C(=C\c2ccc(O)cc2)C(O)=C1c1ccc(O)cc1,5.93% (inactive),
CC(=O)c1ccc(NC(=O)CSc2c(C(C)C)cnc3c2c(=O)n(C)c(=O)n3C)cc1,-24.6% (inactive),
O=C1c2ccccc2C(=O)N1CCOc1ccc(F)cc1,,inactive
O=C(Nc1ccccc1Cl)/C(Cl)=C(\Cl)S(=O)c1ccccc1 (centres undefined),,2.24 µM (active)
O=C(C[C@H]1C[C@H](C(=O)N2CCOCC2)[C@@]2(CCC3CCCC3)c3[nH]c4ccc(Cl)cc4c3CCN2C1=O)NCc1ccco1,-11.8% (inactive),
COc1ccc2c(c1)c(=Cc1ccc(N(C)C)cc1)c1cc(-c3ccccc3)[n+](C)n12,,5.01 µM (active)
O=C(CCn1ccc2cc(S(=O)(=O)N3CCCC3)ccc21)NCc1cccc(Cl)c1,-17.6% (inactive),
CCS(=O)(=O)c1ncc(N(Cc2ccc(F)cc2)Cc2ccco2)c(C(=O)Nc2cc(C)ccc2C)n1,1.57% (inactive),
S=c1[nH]c(=S)c2n[nH]nc2[nH]1,4.69% (inactive),
Cc1ccc2cccc([N+](=O)[O-])c2n1,-20.7% (inactive),
O=[N+]([O-])c1ccccc1S(=O)(=O)Nc1cccc2cccnc12,,1.26 µM (active) and 6.31 µM (active)
CCc1ccc(NC(=O)Nc2ccncc2)cc1,-6.39% (inactive),
COc1ccc(C(C)(NC(C)=O)c2nc(-c3ccc(S(C)(=O)=O)cc3)cs2)cc1 (centres undefined),3.41% (inactive),
COc1ccc(-c2onc(C)c2C)cc1S(=O)(=O)NCC1CCN(Cc2cccc(F)c2)CC1,,8.91 µM (active)
Cc1nc(N2CCOCC2)c2c(C(=O)NCc3cccc(Cl)c3)c(C)oc2n1,-6.9% (inactive),
O=S(=O)(Nc1ccccc1Cl)c1cccc2nsnc12,-3.12% (inactive),
